Screens deposited in PubChem BioAssay by University of Kansas High Throughput Screening Laboratory.
This is one part of a sample in which hits are shown more often than they occur.
mHTT CaM bind: mHTT-calmodulin interaction abrogation. P42858. AlphaScreen His-mHTT/GST-CaM binding, luminescence. inhibition, % at 15 µM. 190,000 compounds, 3.6% hits;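 further: 0% = both proteins with DMSO and 100% = one protein alone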
Target sequence (P42858 whole entry, looked up, stated change not applied): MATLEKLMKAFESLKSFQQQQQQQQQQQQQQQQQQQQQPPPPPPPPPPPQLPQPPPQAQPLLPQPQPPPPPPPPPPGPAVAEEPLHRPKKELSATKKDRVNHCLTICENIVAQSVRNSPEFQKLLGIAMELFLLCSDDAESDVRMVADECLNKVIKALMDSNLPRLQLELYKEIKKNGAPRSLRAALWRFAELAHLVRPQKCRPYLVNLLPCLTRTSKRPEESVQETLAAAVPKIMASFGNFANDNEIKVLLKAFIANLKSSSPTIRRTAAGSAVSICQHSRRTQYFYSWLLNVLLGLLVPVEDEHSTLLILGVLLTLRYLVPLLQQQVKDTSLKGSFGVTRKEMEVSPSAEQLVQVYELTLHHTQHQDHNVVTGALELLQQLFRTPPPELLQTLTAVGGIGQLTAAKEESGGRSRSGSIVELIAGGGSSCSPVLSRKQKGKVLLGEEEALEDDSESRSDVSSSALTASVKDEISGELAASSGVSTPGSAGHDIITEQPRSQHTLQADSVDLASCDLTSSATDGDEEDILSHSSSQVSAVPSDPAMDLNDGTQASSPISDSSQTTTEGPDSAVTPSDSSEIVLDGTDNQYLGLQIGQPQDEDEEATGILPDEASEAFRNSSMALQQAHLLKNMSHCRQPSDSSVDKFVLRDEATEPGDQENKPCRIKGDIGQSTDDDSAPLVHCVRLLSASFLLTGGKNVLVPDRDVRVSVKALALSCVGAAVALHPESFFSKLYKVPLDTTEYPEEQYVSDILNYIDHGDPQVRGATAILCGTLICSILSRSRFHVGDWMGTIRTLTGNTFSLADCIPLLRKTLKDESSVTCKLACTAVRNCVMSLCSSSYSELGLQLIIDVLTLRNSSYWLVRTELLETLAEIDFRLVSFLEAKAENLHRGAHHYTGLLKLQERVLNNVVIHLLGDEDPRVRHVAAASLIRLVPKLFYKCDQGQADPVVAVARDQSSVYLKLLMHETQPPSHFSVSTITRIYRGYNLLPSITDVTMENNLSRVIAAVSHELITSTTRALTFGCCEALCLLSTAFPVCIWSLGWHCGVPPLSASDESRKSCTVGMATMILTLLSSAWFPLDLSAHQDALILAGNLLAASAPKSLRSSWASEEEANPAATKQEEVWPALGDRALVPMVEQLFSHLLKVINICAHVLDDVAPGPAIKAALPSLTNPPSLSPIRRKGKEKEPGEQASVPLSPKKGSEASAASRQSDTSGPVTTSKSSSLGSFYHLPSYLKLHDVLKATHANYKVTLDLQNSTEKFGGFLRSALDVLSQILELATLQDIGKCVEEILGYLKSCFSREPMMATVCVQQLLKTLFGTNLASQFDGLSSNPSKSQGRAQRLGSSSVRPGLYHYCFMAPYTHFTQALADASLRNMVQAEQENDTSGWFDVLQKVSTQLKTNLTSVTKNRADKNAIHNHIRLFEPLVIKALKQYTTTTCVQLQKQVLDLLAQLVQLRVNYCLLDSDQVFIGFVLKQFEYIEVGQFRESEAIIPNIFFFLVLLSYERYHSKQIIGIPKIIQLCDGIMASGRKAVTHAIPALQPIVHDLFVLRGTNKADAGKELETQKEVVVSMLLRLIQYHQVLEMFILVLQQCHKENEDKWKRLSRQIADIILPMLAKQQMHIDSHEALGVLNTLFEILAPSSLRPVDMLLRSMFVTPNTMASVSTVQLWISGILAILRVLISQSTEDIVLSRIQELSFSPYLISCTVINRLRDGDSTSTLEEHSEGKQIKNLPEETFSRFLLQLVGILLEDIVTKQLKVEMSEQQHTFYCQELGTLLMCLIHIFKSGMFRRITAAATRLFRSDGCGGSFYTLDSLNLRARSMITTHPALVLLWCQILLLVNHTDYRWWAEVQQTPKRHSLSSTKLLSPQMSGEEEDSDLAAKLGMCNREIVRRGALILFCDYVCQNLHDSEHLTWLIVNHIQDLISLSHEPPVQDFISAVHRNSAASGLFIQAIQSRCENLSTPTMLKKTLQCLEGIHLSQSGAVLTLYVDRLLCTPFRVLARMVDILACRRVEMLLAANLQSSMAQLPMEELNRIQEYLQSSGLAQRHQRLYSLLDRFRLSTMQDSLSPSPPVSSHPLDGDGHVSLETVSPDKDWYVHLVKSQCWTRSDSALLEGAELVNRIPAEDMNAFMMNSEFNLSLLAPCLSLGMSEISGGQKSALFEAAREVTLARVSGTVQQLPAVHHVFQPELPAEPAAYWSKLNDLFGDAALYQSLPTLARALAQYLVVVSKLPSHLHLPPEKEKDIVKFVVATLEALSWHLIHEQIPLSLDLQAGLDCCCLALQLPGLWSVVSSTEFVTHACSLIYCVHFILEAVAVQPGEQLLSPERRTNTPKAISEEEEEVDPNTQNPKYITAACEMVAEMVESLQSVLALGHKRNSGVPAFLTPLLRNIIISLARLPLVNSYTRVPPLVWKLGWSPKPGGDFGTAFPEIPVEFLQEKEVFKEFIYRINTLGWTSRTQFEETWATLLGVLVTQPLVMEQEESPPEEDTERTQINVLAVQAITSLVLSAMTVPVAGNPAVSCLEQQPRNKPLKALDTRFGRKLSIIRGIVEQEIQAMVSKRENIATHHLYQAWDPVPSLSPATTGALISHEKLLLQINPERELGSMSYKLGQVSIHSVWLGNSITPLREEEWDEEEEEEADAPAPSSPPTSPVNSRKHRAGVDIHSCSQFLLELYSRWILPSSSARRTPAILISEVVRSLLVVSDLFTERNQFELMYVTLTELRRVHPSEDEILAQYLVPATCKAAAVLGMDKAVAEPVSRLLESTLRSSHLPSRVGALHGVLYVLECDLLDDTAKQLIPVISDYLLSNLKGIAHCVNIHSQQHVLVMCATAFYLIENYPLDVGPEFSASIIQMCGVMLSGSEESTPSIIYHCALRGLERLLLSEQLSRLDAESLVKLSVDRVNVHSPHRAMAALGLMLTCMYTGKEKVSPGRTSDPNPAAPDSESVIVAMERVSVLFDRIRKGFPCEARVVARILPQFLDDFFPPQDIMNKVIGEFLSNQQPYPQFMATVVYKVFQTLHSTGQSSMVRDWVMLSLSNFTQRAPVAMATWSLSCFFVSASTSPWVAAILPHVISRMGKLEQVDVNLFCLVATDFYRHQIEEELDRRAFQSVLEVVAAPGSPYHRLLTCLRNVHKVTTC
Pf apPOL block: Pf-apPOL DNA polymerase inhibition; 210,000 compounds, 0.25% hits; AID 1794808; inhibition, % at 10 µM; Recombinant Pf-apPOL, molecular beacon fluorescence, 1.5 h
* marks the source's active call; other numbers are inactive results; · = no result given. No stated cut-off is given here; in the data, active means inhibition above about 50%; inactive means the rest.

SMILES | mHTT CaM bind | Pf apPOL block
COc1cc(NCc2ccc3c(c2)Cc2ccccc2-3)cc(OC)c1OC | 59* | 6
Cc1ccc(C2=Nc3cccnc3N(CC(=O)Nc3cccc(Cl)c3)C(=O)C2)cc1 | -2 | 4
Cc1ccc(NC2=C(n3nnc4ccccc43)C(=O)c3ccccc3C2=O)cc1 | 52* | 3
COc1cc(N2CN=c3s/c(=C\C=C\c4ccccc4)c(=O)n3C2)cc(OC)c1OC | 55* | -6
O=c1cc(CN2CCc3ccccc3C2)occ1OCc1cccc([N+](=O)[O-])c1 | 6 | -3
CC(C)c1ccc(-n2cnc3cc(C(=O)O)ccc32)cc1 | 0 | -6
Cc1cccc(C)c1OCC(=O)NCc1ccc2c(c1)OCO2 | 2 | -3
O=C(NC1CC1)c1ccc(OCC2CCCN(C(=O)c3cc(F)ccc3F)C2)cc1 (stereo unspecified) | -4 | 1
Cc1cc(I)c2c(c1)C1C=CCC1C(C(=O)O)N2 (stereo unspecified) | 81* | -3
CCC(NC(=O)C1CCN(c2cncnc2N2CCOCC2)CC1)c1ccc(OC)cc1 (stereo unspecified) | -2 | 0
Oc1ccc(Cl)cc1/C=C/c1ccc2cccc(O)c2n1 | 100* | 8
CCOC(=O)CCSCC(=O)N1N=C(c2cccs2)CC1c1ccc(C)cc1 (stereo unspecified) | 52* | 1
Cc1cccc(NC(NC(=O)N(C)C)C(Cl)(Cl)Cl)c1 (stereo unspecified) | 5 | -3
OC[C@H]1O[C@@H](n2cnc3c(NC4CCCCC4)ncnc32)[C@H](O)[C@@H]1O | · | 8
CCCCc1ccc(C2C(C#N)=C(N)SC(N)=C2C#N)s1 | 55* | -1
Cc1ccc2c(c1)N(S(=O)(=O)c1ccc3[nH]c4c(c3c1)CCCC4)CCO2 | 42 | 0
O=[N+]([O-])c1ccc(N2CCN(S(=O)(=O)c3cc(Cl)ccc3Cl)CC2)cc1 | 4 | -13
Oc1c(Br)cc(Br)cc1C=Nc1ccc(F)cc1 | 5 | ·
NNc1nnc(-c2ccccc2)c(-c2ccccc2)n1 | 100* | 1
COc1ccc(C2CC(=O)C3=C(C2)Nc2ccccc2NC3c2ccc(Cl)c([N+](=O)[O-])c2)cc1 (stereo unspecified) | 52* | -15
CN(C)c1cc(OC2CCN(S(=O)(=O)c3cn(C)cn3)C2)ncn1 (stereo unspecified) | -1 | -2
CC(O)c1nc2ccccc2n1Cc1ccccc1 (stereo unspecified) | 6 | -10
OCCNCCOc1ccc(Cl)cc1 | -6 | 77*
CCOc1ccccc1N1CCN(Cc2cc3c(cc2[N+](=O)[O-])OCO3)CC1 | 51* | -2
CCCCNC(=O)CC1N=C2c3ccccc3N=C(SCc3ccc([N+](=O)[O-])cc3)N2C1=O (stereo unspecified) | 53* | -2
SMILES | mHTT CaM bind | Pf apPOL block
CCC(=O)Nc1cccc(-c2noc(C3CCCN(C(=O)COc4cccc(C)c4)C3)n2)c1 (stereo unspecified) | 79* | -1
O=C(c1ccc2c(c1)OCO2)N1CCN(S(=O)(=O)C2CC2)CC1 | -3 | 2
COc1ccc(S(=O)(=O)N=C2C=C(Nc3cccc(C)c3)C(=O)c3ccccc32)cc1 | 91* | -16
CCCCCCCC1CCCC1=NOC(=O)c1cccs1 (stereo unspecified) | · | -6
Cc1cc(NC(=O)C2CCN(c3nccnc3Oc3ccccc3)CC2)ccc1F | -2 | -5
Cc1ccccc1NC(NC(=O)c1cccs1)C(=O)c1ccccc1 (stereo unspecified) | 21 | 2
CCCn1c(C(=O)N2CCOCC2)cc2sc(C)cc21 | 29 | -4
COc1cc(Cl)c(C)cc1NC(=O)CN1C(=O)NC2(CCCCC2)C1=O | 7 | -5
COc1ccc(Cl)cc1C(=O)N1CCN(C2=NN=C(c3cccs3)CS2)CC1 | 68* | 5
O=C(Nc1ccc(Cl)cc1)Nc1ccccc1-c1nnc(-c2ccc(Cl)cc2)o1 | · | -6
CCn1c(N2CCC(C(=O)NCCC3=CCCCC3)CC2)cc(=O)n(C)c1=O | 51* | 5
Cc1ccc(S(=O)(=O)C(CN)c2cccs2)cc1 (stereo unspecified) | -16 | 69*
O=C(c1cccc2[nH]ccc12)N1CCC2(CC1)NC(=O)N(Cc1ccc(Cl)cc1)C2=O | 29 | -2
O=C(CCSc1ccccc1)NCCn1nc(-c2ccco2)ccc1=O | -5 | 3
Cc1ccc(OCC(O)CNC(C)C)cc1 (stereo unspecified) | -9 | 2
O=C(Nc1ccc2nn(-c3ccccc3)nc2c1)c1ccc(Cl)c([N+](=O)[O-])c1 | 6 | 6
O=C1OC(c2cc(Cl)ccc2Cl)=N/C1=C\c1cccc(F)c1 | -2 | 4
COc1ccc(-c2cc([C@H]3[C@@H]4C=CCC[C@@]4(C)C(=O)N3Cc3ccccc3)ccc2F)cc1OC | 47 | -3
COC(=O)c1ccc(OCC2c3cc(OC)c(OC)cc3CCN2C(=O)c2ccc(OC)cc2)cc1 (stereo unspecified) | 47 | -4
O=C1OC(c2ccc(Cl)cc2)=C/C1=C/c1ccc(-c2ccccc2C(=O)O)o1 | 56* | -1
CC1(C)OC2OC(C(=O)Oc3cccc4ccccc34)C3OC(C)(C)OC3C2O1 (stereo unspecified) | -3 | -5
O=C1CCCC2=C1C(c1cccs1)c1c(nc(SCc3ccccc3F)[nH]c1=O)N2 (stereo unspecified) | 41 | -5
CCc1ccc(S(=O)(=O)NCCC2CCN(C(=O)c3ccccc3)CC2)cc1 | 39 | -4
COc1ccc(-c2csc(Nc3ccc(O)cc3)n2)cc1OC | 71* | -4
CC1=C(C#N)C(=O)N(CCO)C(=O)/C1=C\c1ccc(-c2cc(Cl)ccc2Cl)o1 | 37 | -3
SMILES | mHTT CaM bind | Pf apPOL block
CC(C)C(=O)NCCc1csc(C2CCCN(C(=O)c3ccoc3)C2)n1 (stereo unspecified) | -6 | -6
Cc1cccc(C(=O)Nc2ccc3ncnc(N4CCCCC4)c3c2)c1 | 18 | 1
COc1ccccc1C1CC(c2ccc(Br)cc2)=NN1C(=O)c1ccncc1 (stereo unspecified) | 18 | -5
O=C(Nc1ccc(F)cc1)c1ccc(Cn2c(=O)[nH]c3ccsc3c2=O)cc1 | 3 | -3
CCOC(=O)c1cccc(NS(=O)(=O)c2ccc3[nH]c4c(c3c2)CCCC4)c1 | 95* | -3
Cc1ccc(C2=NN(C(=O)CN(C)C(=O)C3CC3)C(c3ccccc3)C2)cc1C (stereo unspecified) | 27 | -3
Cn1ccnc1C(O)c1cc(C(C)(C)C)c(O)c(C(C)(C)C)c1 (stereo unspecified) | 18 | -7
Cc1ccc(Cl)cc1N(CC(=O)Nc1ccccc1C(=O)N1CCCC1)S(C)(=O)=O | 0 | -2
O=C(CN1CCN(Cc2ccccc2)C1=O)NCc1ccc(F)cc1 | 2 | 41
Cc1ccnc(Nc2nc(CC(=O)Nc3nnc(C)s3)cs2)c1 | 56* | 22
N#CC1=C(N)Oc2n[nH]c(-c3ccccn3)c2C1c1cccc(F)c1 (stereo unspecified) | 15 | 4
Cc1ccccc1CNc1ccc2cn[nH]c2c1 | 62* | -4
COc1ccc(N2CC(c3nnc(NC(=O)c4ccc(Cl)cc4)o3)CC2=O)cc1 (stereo unspecified) | -2 | -5
Oc1c(Cl)cc(Cl)cc1C=Nc1cccc2cccnc12 | 55* | 6
O=C(c1ccc(F)cc1)N1CCN(c2cc(-c3ccccc3)[nH]n2)CC1 | 18 | -8
